Tb PGK inh – qHTS Assay to Find Inhibitors of Phosphoglycerate Kinase | actives 0.043% (n = 380,000) | Potency, µM (highest dose often 57.5 µM), usual class: inhibitors | PGK/GAPDH coupled, Kinase-Glo luminescence, 60 min | AID 602233, 2012 | Phosphoglycerate kinase, glycosomal (Trypanosoma brucei brucei), P07378; also: nearly all actives have a fitted effect of over 60% in size
Target sequence (P07378 whole entry, looked up): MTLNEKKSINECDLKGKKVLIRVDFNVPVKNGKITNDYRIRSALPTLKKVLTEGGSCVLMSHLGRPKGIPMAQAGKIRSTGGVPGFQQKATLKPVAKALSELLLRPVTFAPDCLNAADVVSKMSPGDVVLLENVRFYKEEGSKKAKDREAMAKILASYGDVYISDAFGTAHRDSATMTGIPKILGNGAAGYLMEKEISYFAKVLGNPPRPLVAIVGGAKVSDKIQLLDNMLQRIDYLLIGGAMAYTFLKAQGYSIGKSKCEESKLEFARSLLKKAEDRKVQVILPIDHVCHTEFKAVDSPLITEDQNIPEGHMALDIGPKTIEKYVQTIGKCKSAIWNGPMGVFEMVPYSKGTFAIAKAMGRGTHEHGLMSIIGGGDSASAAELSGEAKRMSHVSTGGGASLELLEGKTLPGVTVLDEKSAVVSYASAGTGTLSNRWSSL
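Luminescent ATP detection (Kinase-Glo Plus) follows a 60-minute room-temperature incubation, with wells lacking PGK as controls. Buffer: 100 mM TEA (pH 7.6), 5 mM MgCl2, 0.01% Tween-20. Coupling enzyme GAPDH (100 nM final) supplies unstable 1,3-BPG in-well.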
APE1 inh – qHTS Assay for Inhibitors of the Human Apurinic/apyrimidinic Endonuclease 1 (APE1). recombinant APE1, TAMRA/BHQ-2 abasic DNA cleavage fluorescence. AID 2517, 2012. actives 0.35% (n = 350,000). Potency, µM (highest dose often 65.8 µM), usual class: inhibitors. DNA repair nuclease/redox regulator APEX1 (Homo sapiens), P27695; also: nearly all actives have a fitted effect of over 55% in size
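Readout is kinetic fluorescence (ex 525, em 598 nm) from cleavage of 50 nM TAMRA/BHQ-2 THF abasic duplex by 0.75 nM APE1, compound added 15 min beforehand at RT.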
RECQ1 helicase – qHTS Assay for Inhibitors of RecQ-Like Dna Helicase 1 (RECQ1) | ATP-dependent DNA helicase Q1 (Homo sapiens), P46063 | Potency, µM (titrated, usually from 57.3 µM), most hits filed as inhibitors | actives 0.54% (n = 240,000) | RECQ1 DNA unwinding, red fluorescence kinetic read; also: nearly all actives have a fitted effect of over 30% in size
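RECQ1T1 50 nM; forked duplex (20 bp + 30-nt ss tails) 200 nM, ATP 2 mM final; pH 8.0, 2 mM MgCl2, 2.5 ug/ml poly(dI-dC); 15 min compound preincubation; discontinuous kinetic read over 2 h at RT.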
FEN1 inhibitor – qHTS Assay for the Inhibitors of Human Flap endonuclease 1 (FEN1); P39748; Recombinant FEN1 flap cleavage, fluorescence, 15 min; Potency, µM (top dose mostly 114 µM), hits mostly inhibitors; actives 0.35% (n = 390,000); also: nearly all actives have a fitted effect of over 65% in size
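Recombinant FEN1 (10 nM) was preincubated with pin-transferred compounds for 15 min at room temperature, then flap DNA substrate (50 nM final) was added. Plates were read at 0 and 15 min, and normalized concentration–response data were fitted to a four-parameter Hill equation.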
BLM inh – qHTS Assay for Inhibitors of Bloom's syndrome helicase (BLM); Potency, µM (series often up to 56.1 µM), usual class: inhibitors; RecQ-like DNA helicase BLM (Homo sapiens), P54132; AID 2528, 2010; actives 0.2% (n = 350,000); recombinant BLM DNA unwinding, fluorescence dequenching; also: nearly all actives have a fitted effect of over 35% in size
Hits are given with their value; - = inactive; ? = inconclusive; . = no result shown; ! = repeats disagree; [ ] = dose if it differs, or a comment. Hits are enriched below; roughly 0.74% of the tested compounds scored in any of these assays. Calls follow the shape of the dose curve; as a rule, active = well fitted curve in the direction sought with a large enough effect; inconclusive = small, poorly fitted or top-dose-only effect, or another doubt; inactive = no such curve, though single readings can be large; an effect the other way counts as inactive or inconclusive.

SMILES | Tb PGK inh | APE1 inh | RECQ1 helicase | FEN1 inhibitor | BLM inh
Cn1c(=O)n(C)c2cc(C(N)=O)ccc21 | . | - | - | - | -
O=C(O)c1cccc(-n2cccc2C=C2C(=O)c3ccccc3C2=O)c1 | - | ? | - | 50µM | -
COC(=O)c1cc2sccc2n1Cc1nc(-c2ccc(OC)cc2)oc1C | -[11.5 µM] | - | - | - | -
CCC(=O)Nc1ccc2nc3c(=O)[nH]c(=S)[nH]c3nc2c1 | - | - | . | 50µM | -
CCNc1nc(NCC)n2c(SCC(=O)Nc3cccc(F)c3)nnc2n1 | - | 12µM | . | - | .
COc1ccc(C(CCN2CCCCC2)c2c(OC)cc(OC)c3c(-c4ccccc4)cc(=O)oc23)cc1 (stereo not given) | - | - | - | - | -
CCOC(=O)c1ccc(NC(=S)NCc2cccnc2)cc1 | - | - | - | - | -
O=C(NCc1ccco1)c1cnc2ccccn2c1=O | - | - | - | - | -
Cc1ccnc(N=O)c1 | - | - | . | 50µM | .
COC(CC(=O)NNC(=S)Nc1ccc(Cl)cc1)OC | - | - | - | - | -
O=C(O)c1cc(N2C(=O)C=CC2=O)cc(N2C(=O)C=CC2=O)c1 | ? | . | . | 10µM | .
COc1ccc(-n2nc(C(=O)N3CCC(N4CCCCC4)CC3)c3c4ccccc4n(C)c3c2=O)cc1 | - | - | . | 89µM | -
O=C(CN1CCN(c2ccc(O)cc2)CC1)Nc1cc(S(=O)(=O)N2CCCCC2)ccc1Cl | - | - | - | - | -
CCNc1nc(NCC)n2c(SCC(=O)Nc3ccccc3C(F)(F)F)nnc2n1 | - | 21µM | . | - | .
CC(=O)Nc1cccc(/C(C)=N/Nc2ccc(S(=O)(=O)Nc3ccccc3C(=O)O)cc2[N+](=O)[O-])c1 | - | . | . | 79µM | .
O=C(O)c1ccc(CSc2n[nH]c(-c3ccco3)n2)cc1 | - | 40µM | - | ? | -
COc1ccc(-c2cc(=O)oc3c(O)c(O)ccc23)cc1 | ? | - | . | - | 10µM
Cc1nn(-c2cccc(Cl)c2)c2nc(-c3ccco3)cc(C(=O)O)c12 | - | - | - | - | -
O=C(Cn1ccc(C(F)(F)F)n1)Nc1cccc(S(=O)(=O)N2CCCCC2)c1 | - | - | - | - | -
COc1cc2sc3cc(NCC[C@@H]4CCCN4C)ccc3c(=O)c2cc1OC | - | ? | . | 22µM | .
Cc1c(C(=O)N2CCCCC2C)sc2ncnc(N3CCc4ccccc4C3)c12 (stereo not given) | - | - | - | - | -
CCOC(=O)C(C)N1C(=O)S/C(=C\c2ccc(-c3ccccc3C(=O)O)o2)C1=O (stereo not given) | . | 6µM | . | 32µM | -
O=C(OCC(=O)N1CCN(C(=O)c2ccco2)CC1)c1cc(-c2ccc(Cl)c(Cl)c2Cl)nc2ccccc12 | - | - | - | - | -
C=C1c2cccc(O)c2C(=O)C2C(=O)[C@]3(O)C(=O)C(C(N)=O)C(=O)[C@@H](N(C)C)[C@@H]3[C@@H](O)[C@H]12 (stereo not given in full) | - | - | . | 14µM | .
N#CC1=C(N)OC2=C(CCC/C2=C/c2ccoc2)C1c1ccoc1 (stereo not given) | . | 14µM | 22µM | . | -
COc1cc(C2Nc3cccc4cccc(c34)N2)cc(OC)c1OC(C)=O | - | - | - | 32µM | -
CC(=O)Oc1ccc2nonc2c1OC(C)=O | . | . | . | 10µM | .
Cc1ccc(-c2nc3ncccc3o2)cc1NC(=O)COc1ccc(C(C)C)cc1 | - | . | . | - | -
C/C(=N\Nc1ccc(C(=O)O)cc1)c1ccc(Br)cc1 | ? | 25µM | - | - | -
Cc1cc2oc(C(=O)Nc3ccc(S(=O)(=O)N4CCCC(C)C4)cc3)cc(=O)c2cc1Cl (stereo not given) | - | - | - | - | -
